In experiment [1] the target is Nuclear respiratory factor 1 (Homo sapiens) (UniProt Q16656). Description: ATG_NRF1_CIS: Attagene CIS-FACTORIAL HepG2 Assay for human Nuclear Respiratory Factor 1 (NRF1) Orphan Gene (AID 2282987). The following applies: HepG2 NRF1 cis-element reporter, Attagene multiplex; actives raise or lower the signal. The gist of the method: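 Endogenous NRF1-driven reporter transcription measured in transiently transfected human HepG2 liver cells. Readout: reporter mRNA by RT-PCR and capillary electrophoresis with fluorescence detection, 24 h post-dosing. Gain or loss of signal fitted relative to DMSO baseline.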

Experiment [2] is described as follows: ATG_NFI_CIS: Attagene CIS-FACTORIAL HepG2 Assay for human Nuclear Factor I (NFI) (AID 2282989). The note with it: HepG2 cis-regulatory reporter, NFI response element transcription; actives raise or lower the signal. The gist of the method:
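Multiplexed cis-reporter system in human HepG2 cells reports native TF activity as reporter mRNA induction 24 h post-dose. Fragments labelled with 6-FAM, HpaI-digested and resolved by capillary electrophoresis; activity fitted both directions versus DMSO.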

In experiment [3] the target is Myc proto-oncogene protein (Homo sapiens) (UniProt P01106). Description: ATG_Myc_CIS: Attagene CIS-FACTORIAL HepG2 Assay for human Myelocytomatosis (Myc) Proto-Oncogene Transcription Factor (AID 2282990). The following applies: HepG2, Attagene cis-reporter transcription factor activity; actives raise or lower the signal. The gist of the method: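 Read-out: fluorescent reporter mRNA fragments resolved by capillary electrophoresis after RT-PCR. Human HepG2 liver cells carried transfected cis-element reporter units and were dosed for 24 h. Gain or loss of signal fitted relative to DMSO baseline.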

The nature of experiment [4]: ATG_NF_kB_CIS: Attagene CIS-FACTORIAL HepG2 Assay for human Nuclear Factor Kappa B (NF-kB) (AID 2282991). The following applies: HepG2 Attagene cis-factorial NF-kB reporter mRNA; actives raise or lower the signal. Put shortly:
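Read-out: reporter transcript levels quantified by RT-PCR plus capillary electrophoresis of 6-FAM-labelled, HpaI-cut fragments. Transfected HepG2 cells, 24 h compound exposure, endogenous NF-kB-driven cis element; gain or loss scored versus DMSO.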

Experiment [5] can be described thus: ATG_NRF2_ARE_CIS: Attagene CIS-FACTORIAL HepG2 Assay for human Nuclear Factor Erythroid 2 Related Factor 2 (NFR2) response to Antioxidant Response Elements (ARE) (AID 2282992). The note with it: HepG2 Attagene ARE/NRF2 reporter, transcription factor activity; actives raise or lower the signal. Put shortly: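 Cis-factorial assay: transfected HepG2 reporter library, 24 h dosing, mRNA readout via RT-PCR/CE; DMSO-referenced bidirectional analysis.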

Experiment [6] in a line: ATG_Oct_MLP_CIS: Attagene CIS-FACTORIAL HepG2 Assay for human Octamer-Binding Transcription Factor (Oct) (AID 2282993). The following applies: HepG2 Attagene cis-factorial Oct reporter, mRNA; actives raise or lower the signal. Put shortly: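 After 24 h compound exposure, transfected HepG2 cells were lysed for total RNA; reporter-specific cDNA was PCR-amplified, fluorescently labelled and sized by capillary electrophoresis. Bidirectional curve fitting used DMSO as baseline.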

The target in experiment [7] is Cellular tumor antigen p53 (Homo sapiens) (UniProt P04637). Description: ATG_p53_CIS: Attagene CIS-FACTORIAL HepG2 Assay for human p53 Transcription Factor (AID 2282994). The note with it: HepG2 p53 cis-element reporter, Attagene mRNA; actives raise or lower the signal. Put shortly:
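Using HepG2 hepatoma cells carrying cis-acting multiplexed reporters, mRNA induction is detected after a 24 h exposure. Gain- and loss-of-signal responses are fitted relative to DMSO-treated cells.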

The nature of experiment [8]: BSK_3C_TissueFactor: BioMAP Diversity Plus: 3C Assay for Tissue Factor Biomarker Activity (AID 2282997). The following applies: BioMAP 3C HUVEC, tissue factor biomarker readout; actives raise or lower the signal. The gist of the method:
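ELISA read-out of Tissue Factor levels on human umbilical vein endothelium collected 24 h after chemical dosing. Gain or loss of signal was fitted relative to DMSO.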

The nature of experiment [9]: BSK_3C_uPAR: BioMAP Diversity Plus: 3C Assay for Urokinase-type plasminogen activator receptor (uPAR) Biomarker Activity (AID 2282998). The note with it: BioMAP 3C HUVEC, uPAR biomarker ELISA; actives raise or lower the signal. Put shortly:
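Values derive from bidirectional curve fitting relative to DMSO, which served as baseline of activity. uPAR was measured by ELISA in human umbilical vein endothelial primary cultures 24 h after compound addition.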
For orientation: An ELISA detects its analyte on a solid surface through an enzyme-linked reagent.

Experiment [10] is described as follows: BSK_3C_VCAM1: BioMAP Diversity Plus: 3C Assay for Vascular cell adhesion molecule 1 (VCAM1) Biomarker Activity (AID 2282999). The note with it: BioMAP 3C HUVEC, VCAM1 ELISA, cytokine-stimulated; actives raise or lower the signal. The gist of the method:
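Human umbilical vein endothelial cells (3C system), biomarker read by ELISA 24 h after dosing; bidirectional fit against DMSO baseline. Cytotoxicity tracked by SRB total-protein staining in parallel cultures at biomarker time.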

Experiment [11] in a line: BSK_4H_Eotaxin3: BioMAP Diversity Plus: 4H Assay for Eotaxin 3 Biomarker Activity (AID 2283000).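 Further: CCL26 protein level quantified by ELISA in parallel with SRB cytotoxicity check.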 The note with it: primary human endothelial cells (HUVEC); actives raise or lower the signal. Put shortly: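 Chemicals were added to human umbilical vein endothelium cultures, and Eotaxin-3 was quantified by ELISA at 24 h. Values were derived by bidirectional fitting with DMSO serving as negative control and activity baseline.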

Experiment [12] deals with human Peroxisome Proliferator-activated Receptor alpha (PPARa), PPARA (gene 5465) (UniProt Q07869). Description: ATG_PPARa_TRANS: Attagene TRANS-FACTORIAL HepG2 Assay for human Peroxisome Proliferator-activated Receptor alpha (PPARa) (AID 2283001; active means hit-call score of the fitted dose curve at least 0.9, where 1 is the maximum;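 on AC50: potency for gain of reporter signal over DMSO so agonist or activator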). The gist of the method:
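Measures transcriptional activity of an exogenous chimeric PPARa-Gal4 protein in transiently transfected HepG2 cells after 24 h dosing. Reporter mRNA quantified via RT-PCR and capillary electrophoresis; DMSO served as negative control.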

Read-out in experiment [13]: Intercellular Adhesion Molecule 1 (ICAM1), ICAM1 (gene 3383)
As to the kind of experiment: BSK_3C_ICAM1: BioMAP Diversity Plus: 3C Assay for Intercellular Adhesion Molecule 1 (ICAM1) Biomarker Activity (AID 2283003). The note with it: primary human endothelial cells (HUVEC); actives raise or lower the signal. The gist of the method: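 Primary human umbilical vein endothelial cells in the BioMAP 3C system were exposed to chemicals for 24 h, then ICAM-1 was quantified by ELISA. Activity was fitted bidirectionally against the DMSO negative control baseline.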

The target of experiment [14] is human Retinoic Acid Receptor beta (RARb), RARB (gene 5915) (UniProt P10826). Description: ATG_RARb_TRANS: Attagene TRANS-FACTORIAL HepG2 Assay for human Retinoic Acid Receptor beta (AID 2283004; active means hit-call score of the fitted dose curve at least 0.9, where 1 is the maximum). Put shortly: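 Transient transfection of HepG2 with multiple reporter units → chemical dosing, 24 h → total RNA isolation → RT with oligo(dT) → reporter-specific PCR, 6-FAM primer extension, HpaI digest → capillary electrophoresis. Positive direction vs DMSO control.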

For experiment [15], the target named is Retinoic acid receptor alpha (Homo sapiens) (UniProt P10276). As to the kind of experiment: ATG_RARa_TRANS: Attagene TRANS-FACTORIAL HepG2 Assay for human Retinoic Acid Receptor alpha (RARa) (AID 2283005; active means hit-call score of the fitted dose curve at least 0.9, where 1 is the maximum). The gist of the method:
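HepG2 transiently transfected with multiplex GAL4-UAS reporter units including a human RARa–GAL4 chimera; 24 h compound exposure. Reporter mRNA quantified by RT-PCR, 6-FAM labeling and capillary electrophoresis; gain of signal versus DMSO.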

The nature of experiment [16]: BSK_3C_Proliferation: Cell Proliferation Assessment in the BioMAP Diversity Plus: 3C Assay (AID 2283006). The note with it: primary human endothelial cells (HUVEC). Put shortly:
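Human umbilical vein endothelial cells were grown sub-confluent and exposed to chemical for 48 h, then fixed with 10% TCA and stained with 0.1% sulforhodamine B; absorbance at 560 nm gave relative cell number, fitted bidirectionally against DMSO baseline.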

For experiment [17], the target named is Peroxisome proliferator-activated receptor gamma (Homo sapiens) (UniProt P37231). Description: ATG_PPARg_TRANS: Attagene TRANS-FACTORIAL HepG2 Assay for human Peroxisome Proliferator-activated Receptor-gamma (PPARg) (AID 2283007; active means hit-call score of the fitted dose curve at least 0.9, where 1 is the maximum). The gist of the method:
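Read-out: reporter mRNA induction, detected by fluorescence after RT-PCR and capillary electrophoresis. Transiently transfected human HepG2 liver cells carrying a chimeric NR-Gal4 construct were dosed for 24 h; activity was fitted upward relative to DMSO.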

Experiment [18] deals with Nuclear receptor subfamily 1 group I member 2 (Homo sapiens) (UniProt O75469). Description: ATG_PXR_TRANS: Attagene TRANS-FACTORIAL HepG2 Assay for human Pregnane X Receptor (PXR) (AID 2283008; active means hit-call score of the fitted dose curve at least 0.9, where 1 is the maximum). Put shortly: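 Fluorescence intensity of FAM-labelled, HpaI-digested reporter amplicons, separated by capillary electrophoresis, quantifies induction. HepG2 cells with PXR-Gal4 trans-reporter system were exposed 24 h; DMSO defines baseline.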

Experiment [19] has as its target human Retinoic Acid Receptor gamma (RARg), RARG (gene 5916) (UniProt P13631). Description: ATG_RARg_TRANS: Attagene TRANS-FACTORIAL HepG2 Assay for human Retinoic Acid Receptor gamma (RARg) (AID 2283009; active means hit-call score of the fitted dose curve at least 0.9, where 1 is the maximum). The gist of the method: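 HepG2 cells transiently transfected with multiplexed reporter units expressing chimeric RARg-GAL4 and GAL4-UAS-driven reporters; 24 h compound exposure. Reporter mRNA quantified by RT-PCR with fluorescent labelling and capillary electrophoresis; gain-of-signal fitted relative to DMSO baseline.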

Experiment [20] addresses human Peroxisome Proliferator-activated Receptor delta (PPARd), PPARD (gene 5467) (UniProt Q03181). Description: ATG_PPARd_TRANS: Attagene TRANS-FACTORIAL HepG2 Assay for human Peroxisome Proliferator-activated Receptor delta (PPARd) (AID 2283002; active means hit-call score of the fitted dose curve at least 0.9, where 1 is the maximum). Put shortly:
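Read-out: reporter mRNA induction, quantified by fluorescent RT-PCR products resolved by capillary electrophoresis. Human HepG2 liver cells carried transiently transfected Gal4-UAS reporter constructs with chimeric NR-Gal4 fusions. Cells were dosed for 24 h; DMSO served as baseline.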

Results filed as inconclusive are left out. The source made the active and inactive calls. How the source made its calls, unless noted: active means hit-call score of the fitted dose curve at least 0.9, where 1 is the maximum; inactive means score below 0.9.

The term AC50 denotes the midpoint of the concentration-response curve, whichever way the signal moves.

Cellular tumor antigen p53 (Homo sapiens), sequence (P04637 whole entry, looked up): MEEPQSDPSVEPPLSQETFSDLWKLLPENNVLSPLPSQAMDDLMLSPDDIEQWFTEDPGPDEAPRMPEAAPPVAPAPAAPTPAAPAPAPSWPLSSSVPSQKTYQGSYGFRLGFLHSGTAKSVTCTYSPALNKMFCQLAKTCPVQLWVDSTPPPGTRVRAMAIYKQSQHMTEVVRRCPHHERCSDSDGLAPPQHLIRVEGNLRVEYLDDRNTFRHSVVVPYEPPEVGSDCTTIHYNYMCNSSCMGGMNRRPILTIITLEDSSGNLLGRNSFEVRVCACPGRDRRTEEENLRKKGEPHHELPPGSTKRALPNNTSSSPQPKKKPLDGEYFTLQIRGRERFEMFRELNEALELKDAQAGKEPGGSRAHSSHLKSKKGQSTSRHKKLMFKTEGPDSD
Nuclear respiratory factor 1 (Homo sapiens), sequence (Q16656 whole entry, looked up): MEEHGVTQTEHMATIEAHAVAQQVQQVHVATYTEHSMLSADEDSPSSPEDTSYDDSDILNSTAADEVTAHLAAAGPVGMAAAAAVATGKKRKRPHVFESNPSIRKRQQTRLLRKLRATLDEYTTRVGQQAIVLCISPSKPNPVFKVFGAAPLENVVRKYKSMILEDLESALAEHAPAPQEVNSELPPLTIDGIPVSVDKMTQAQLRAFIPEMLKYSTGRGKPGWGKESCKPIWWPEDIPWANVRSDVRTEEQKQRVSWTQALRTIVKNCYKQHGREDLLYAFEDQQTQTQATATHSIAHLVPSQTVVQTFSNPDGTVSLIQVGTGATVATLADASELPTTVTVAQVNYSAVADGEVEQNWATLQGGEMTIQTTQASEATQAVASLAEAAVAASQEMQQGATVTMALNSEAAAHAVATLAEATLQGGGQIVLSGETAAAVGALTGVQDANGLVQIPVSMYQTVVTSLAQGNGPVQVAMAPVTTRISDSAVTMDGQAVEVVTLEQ
Nuclear receptor subfamily 1 group I member 2 (Homo sapiens), sequence (O75469 whole entry, looked up, the tested form may be a part): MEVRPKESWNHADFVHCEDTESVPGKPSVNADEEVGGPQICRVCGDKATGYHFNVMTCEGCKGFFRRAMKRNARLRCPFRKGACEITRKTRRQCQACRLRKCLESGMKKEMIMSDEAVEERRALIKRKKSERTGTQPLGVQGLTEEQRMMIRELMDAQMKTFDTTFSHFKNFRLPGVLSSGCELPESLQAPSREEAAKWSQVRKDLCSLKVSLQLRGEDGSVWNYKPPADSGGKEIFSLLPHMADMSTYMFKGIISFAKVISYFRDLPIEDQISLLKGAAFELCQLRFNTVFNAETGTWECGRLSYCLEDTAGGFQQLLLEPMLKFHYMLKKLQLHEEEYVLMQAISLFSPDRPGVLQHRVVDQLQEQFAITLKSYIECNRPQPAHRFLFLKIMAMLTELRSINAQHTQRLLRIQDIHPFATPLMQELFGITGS
Myc proto-oncogene protein (Homo sapiens), sequence (P01106 whole entry, looked up, the tested form may be a part): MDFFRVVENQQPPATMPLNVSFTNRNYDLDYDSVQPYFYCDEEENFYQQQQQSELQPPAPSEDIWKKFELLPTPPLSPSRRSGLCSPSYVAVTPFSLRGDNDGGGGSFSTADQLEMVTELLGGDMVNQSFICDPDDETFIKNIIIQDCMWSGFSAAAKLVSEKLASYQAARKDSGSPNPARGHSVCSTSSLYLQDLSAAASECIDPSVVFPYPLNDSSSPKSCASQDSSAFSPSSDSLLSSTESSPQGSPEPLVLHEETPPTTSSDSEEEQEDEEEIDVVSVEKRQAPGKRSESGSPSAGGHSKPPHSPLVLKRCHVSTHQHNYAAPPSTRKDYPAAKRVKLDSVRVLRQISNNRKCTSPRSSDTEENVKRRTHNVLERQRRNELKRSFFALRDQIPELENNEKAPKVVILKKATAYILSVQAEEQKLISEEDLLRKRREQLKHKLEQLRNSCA
Peroxisome proliferator-activated receptor gamma (Homo sapiens), sequence (P37231 whole entry, looked up, the tested form may be a part): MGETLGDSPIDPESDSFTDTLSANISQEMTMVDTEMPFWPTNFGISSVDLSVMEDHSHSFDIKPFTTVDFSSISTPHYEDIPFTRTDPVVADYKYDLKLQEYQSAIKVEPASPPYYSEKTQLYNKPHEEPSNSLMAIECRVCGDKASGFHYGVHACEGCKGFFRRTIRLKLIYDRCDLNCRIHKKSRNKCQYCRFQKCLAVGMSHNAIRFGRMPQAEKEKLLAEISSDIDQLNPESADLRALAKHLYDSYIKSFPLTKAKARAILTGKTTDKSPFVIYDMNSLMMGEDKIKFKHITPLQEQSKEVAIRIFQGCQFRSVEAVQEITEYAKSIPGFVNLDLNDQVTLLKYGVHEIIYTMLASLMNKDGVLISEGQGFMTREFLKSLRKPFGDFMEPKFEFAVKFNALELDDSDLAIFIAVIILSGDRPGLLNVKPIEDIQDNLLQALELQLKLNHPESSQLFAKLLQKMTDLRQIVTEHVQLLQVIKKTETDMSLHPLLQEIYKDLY
human Peroxisome Proliferator-activated Receptor alpha (PPARa), PPARA (gene 5465), sequence (Q07869 whole entry, looked up, the tested form may be a part): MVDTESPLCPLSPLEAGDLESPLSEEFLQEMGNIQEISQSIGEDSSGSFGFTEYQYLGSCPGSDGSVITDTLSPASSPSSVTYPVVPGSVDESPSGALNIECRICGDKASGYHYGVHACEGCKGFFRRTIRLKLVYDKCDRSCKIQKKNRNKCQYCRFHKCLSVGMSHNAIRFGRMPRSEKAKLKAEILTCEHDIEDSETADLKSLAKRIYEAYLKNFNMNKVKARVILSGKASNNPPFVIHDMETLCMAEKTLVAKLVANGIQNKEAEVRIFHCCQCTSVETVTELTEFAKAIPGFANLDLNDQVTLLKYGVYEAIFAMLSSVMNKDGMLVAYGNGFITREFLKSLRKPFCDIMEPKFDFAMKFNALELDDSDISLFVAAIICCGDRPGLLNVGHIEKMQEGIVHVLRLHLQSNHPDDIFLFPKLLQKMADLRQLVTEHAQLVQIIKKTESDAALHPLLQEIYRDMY
human Retinoic Acid Receptor beta (RARb), RARB (gene 5915), sequence (P10826 whole entry, looked up): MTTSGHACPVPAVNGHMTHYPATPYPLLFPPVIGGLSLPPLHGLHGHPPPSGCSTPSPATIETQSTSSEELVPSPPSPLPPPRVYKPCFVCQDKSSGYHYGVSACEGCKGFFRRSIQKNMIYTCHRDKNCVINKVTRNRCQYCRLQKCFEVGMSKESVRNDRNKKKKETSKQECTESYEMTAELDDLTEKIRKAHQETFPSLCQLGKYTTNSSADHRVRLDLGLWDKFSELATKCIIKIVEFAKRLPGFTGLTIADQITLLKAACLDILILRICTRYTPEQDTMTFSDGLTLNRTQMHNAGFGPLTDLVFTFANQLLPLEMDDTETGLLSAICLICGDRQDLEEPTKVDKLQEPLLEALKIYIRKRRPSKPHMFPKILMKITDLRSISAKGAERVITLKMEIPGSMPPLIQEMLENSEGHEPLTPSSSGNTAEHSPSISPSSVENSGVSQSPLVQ
Retinoic acid receptor alpha (Homo sapiens), sequence (P10276 whole entry, looked up, the tested form may be a part): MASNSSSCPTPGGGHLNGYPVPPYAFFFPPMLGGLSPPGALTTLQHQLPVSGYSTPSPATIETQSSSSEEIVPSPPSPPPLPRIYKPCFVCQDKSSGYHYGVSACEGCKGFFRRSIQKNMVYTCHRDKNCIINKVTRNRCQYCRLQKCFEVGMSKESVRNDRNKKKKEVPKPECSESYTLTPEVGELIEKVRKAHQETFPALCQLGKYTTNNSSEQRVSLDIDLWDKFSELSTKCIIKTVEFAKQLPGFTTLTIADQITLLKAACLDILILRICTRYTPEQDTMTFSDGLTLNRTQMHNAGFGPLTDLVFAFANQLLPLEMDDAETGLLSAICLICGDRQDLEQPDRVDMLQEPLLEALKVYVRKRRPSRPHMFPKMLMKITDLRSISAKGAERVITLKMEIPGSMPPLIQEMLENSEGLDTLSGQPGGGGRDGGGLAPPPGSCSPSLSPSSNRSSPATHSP
human Peroxisome Proliferator-activated Receptor delta (PPARd), PPARD (gene 5467), sequence (Q03181 whole entry, looked up, the tested form may be a part): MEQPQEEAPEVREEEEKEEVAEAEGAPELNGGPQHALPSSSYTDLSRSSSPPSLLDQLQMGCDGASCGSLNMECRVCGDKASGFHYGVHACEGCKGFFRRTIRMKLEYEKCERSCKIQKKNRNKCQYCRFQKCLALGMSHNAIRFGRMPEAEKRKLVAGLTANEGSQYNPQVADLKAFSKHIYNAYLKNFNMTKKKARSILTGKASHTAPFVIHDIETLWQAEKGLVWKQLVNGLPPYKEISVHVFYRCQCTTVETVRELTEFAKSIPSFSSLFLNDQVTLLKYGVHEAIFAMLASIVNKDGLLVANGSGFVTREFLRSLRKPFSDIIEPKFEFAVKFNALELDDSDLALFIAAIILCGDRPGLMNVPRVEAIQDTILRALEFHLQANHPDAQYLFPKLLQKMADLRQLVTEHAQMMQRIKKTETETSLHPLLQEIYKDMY
human Retinoic Acid Receptor gamma (RARg), RARG (gene 5916), sequence (P13631 whole entry, looked up, the tested form may be a part): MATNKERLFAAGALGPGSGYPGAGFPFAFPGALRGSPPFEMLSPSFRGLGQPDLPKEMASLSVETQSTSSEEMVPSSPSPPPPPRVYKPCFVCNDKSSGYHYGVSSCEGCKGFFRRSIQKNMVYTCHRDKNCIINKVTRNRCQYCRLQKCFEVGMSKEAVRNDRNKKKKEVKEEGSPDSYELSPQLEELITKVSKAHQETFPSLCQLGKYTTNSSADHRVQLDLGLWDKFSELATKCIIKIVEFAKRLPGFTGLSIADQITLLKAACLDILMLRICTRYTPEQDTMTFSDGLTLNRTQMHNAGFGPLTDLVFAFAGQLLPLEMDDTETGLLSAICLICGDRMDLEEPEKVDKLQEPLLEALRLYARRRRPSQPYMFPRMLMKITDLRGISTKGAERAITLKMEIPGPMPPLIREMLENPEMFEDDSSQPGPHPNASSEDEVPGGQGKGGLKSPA

`O=C(Cl)C(F)(F)C(F)(F)C(F)(F)C(F)(F)C(F)(F)C(F)(F)F`: the result in experiment [1], in experiment [2], in experiment [3], in [4], in experiment [6] and in [7] was inactive. Besides, the outcome in experiment [8], in experiment [9], in [10], in experiment [11], in experiment [13] and in experiment [14] was inactive. The compound was called inactive in [15], in experiment [16], in experiment [18] and in experiment [19]. Besides, the concentration at half-maximal activity (AC50) in experiment [5] is 154 µM (active); in experiment [12], 10.9 µM (active); in [17] it was 71.1 µM (active).
For `O=C(Cl)C(F)(F)C(F)(F)C(F)(F)C(F)(F)C(F)(F)C(F)(F)C(F)(F)F`, the compound was called inactive in experiment [1], in [2], in experiment [3], in [4], in experiment [6] and in [7]. In addition, the outcome in [8], in [9], in experiment [10], in experiment [11], in experiment [20] and in experiment [13] was inactive. Also, the outcome in [16], in [18] and in experiment [19] was inactive. Also, the concentration at half-maximal activity (AC50) is 49 µM (active) in [5], 10.8 µM (active) in experiment [12] and 55.1 µM (active) in experiment [17].
Consider `O=C(F)C1(F)C(F)(F)C(F)(F)C(F)(F)C(F)(F)C1(F)F`, for which the compound was classed as inactive in experiment [1], in experiment [2], in [3], in experiment [4], in experiment [5] and in experiment [6]. The result in [7], in experiment [8], in experiment [9], in experiment [10], in experiment [11] and in experiment [20] was inactive. For the same compound, the outcome in experiment [13], in [14], in experiment [15], in experiment [16] and in [17] was inactive.
Turning to `Nc1cc([N+](=O)[O-])cc(Cl)c1O`, the compound was called inactive in experiment [1], in [2], in experiment [3], in experiment [4], in experiment [5] and in experiment [6]. The compound was called inactive in [7], in experiment [8], in experiment [10], in experiment [11], in [12] and in [13]. For the same compound, the result in [16] and in [18] was inactive.

These data come from PubChem BioAssay (EPA / NIEHS).
